Test results: PubChem BioAssay (NCATS)
Records with an inconclusive call do not appear. The source made the active and inactive calls. Unless noted, the call rests on the fitted dose curve.

How the values were obtained:
[1] = target: Bile acid receptor (Homo sapiens) (UniProt Q96RI1); assay: qHTS assay for small molecule agonists of farnesoid X receptor signaling (AID 588527); conditions: HEK293T FXR-UAS-bla, beta-lactamase ratio, 16 h; activation: stronger effect = higher value;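 further: series mostly up to about 77 µM; 0% = vehicle basal and 100% = reference agonist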
Sequence of Bile acid receptor (Homo sapiens) (Q96RI1 whole entry, looked up): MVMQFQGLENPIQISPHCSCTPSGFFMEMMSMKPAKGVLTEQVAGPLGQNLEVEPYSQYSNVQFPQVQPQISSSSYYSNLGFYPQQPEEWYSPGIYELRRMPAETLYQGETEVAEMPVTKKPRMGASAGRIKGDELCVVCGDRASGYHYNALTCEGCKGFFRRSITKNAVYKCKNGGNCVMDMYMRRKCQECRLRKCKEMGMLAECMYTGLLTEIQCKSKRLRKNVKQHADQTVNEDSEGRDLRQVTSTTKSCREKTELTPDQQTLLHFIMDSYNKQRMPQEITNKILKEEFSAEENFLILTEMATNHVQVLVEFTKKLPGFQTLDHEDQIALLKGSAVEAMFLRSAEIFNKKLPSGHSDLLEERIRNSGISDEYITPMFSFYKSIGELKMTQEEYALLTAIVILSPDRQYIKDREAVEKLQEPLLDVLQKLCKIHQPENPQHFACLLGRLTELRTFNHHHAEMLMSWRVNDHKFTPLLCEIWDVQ
Method in brief: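 Read-out: beta-lactamase reporter fluorescence with CCF4 substrate in GeneBLAzer FXR-UAS-bla HEK293T cells, after 16 h compound exposure at 37 C. Response scaled between DMSO basal (0%) and chenodeoxycholic acid at 100 uM (100%).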

[2] = target: Glucocorticoid receptor (Homo sapiens) (UniProt P04150); assay: qHTS assay for small molecule agonists of glucocorticoid receptor signaling (AID 588532; active means well fitted curve in the direction sought with a large enough effect in the signal ratio, with a control signal flat; the % refers to the signal ratio;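 further: 100% = dexamethasone at 0.1 µM and 0% = DMSO only wells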); conditions: HeLa MMTV-bla, beta-lactamase ratio, agonist, 18 h; activation: stronger effect = higher value, percent of dexamethasone control, DMSO zero
Sequence of Glucocorticoid receptor (Homo sapiens) (P04150 whole entry, looked up): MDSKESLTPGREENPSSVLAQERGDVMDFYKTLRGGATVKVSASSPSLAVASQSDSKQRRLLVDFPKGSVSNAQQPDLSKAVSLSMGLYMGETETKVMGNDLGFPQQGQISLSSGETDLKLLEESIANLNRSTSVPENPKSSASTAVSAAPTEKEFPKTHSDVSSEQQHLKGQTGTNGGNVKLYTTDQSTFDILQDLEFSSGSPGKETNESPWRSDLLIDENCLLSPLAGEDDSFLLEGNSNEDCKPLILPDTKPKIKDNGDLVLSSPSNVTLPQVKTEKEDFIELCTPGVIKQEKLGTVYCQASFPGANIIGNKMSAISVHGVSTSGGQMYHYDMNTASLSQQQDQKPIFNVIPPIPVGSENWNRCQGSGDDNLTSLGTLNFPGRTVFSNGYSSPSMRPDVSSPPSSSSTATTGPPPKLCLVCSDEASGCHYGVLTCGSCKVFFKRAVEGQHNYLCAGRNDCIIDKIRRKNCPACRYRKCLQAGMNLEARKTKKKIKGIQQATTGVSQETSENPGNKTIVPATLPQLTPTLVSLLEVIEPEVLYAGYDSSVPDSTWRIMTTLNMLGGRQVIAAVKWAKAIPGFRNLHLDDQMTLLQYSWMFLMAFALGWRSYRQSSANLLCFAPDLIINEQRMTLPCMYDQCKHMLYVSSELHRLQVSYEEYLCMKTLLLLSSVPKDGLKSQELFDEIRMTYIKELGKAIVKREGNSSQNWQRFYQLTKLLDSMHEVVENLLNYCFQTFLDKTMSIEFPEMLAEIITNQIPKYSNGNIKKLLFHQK
Method in brief: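 Agonist-mode qHTS: GRE-driven beta-lactamase in HeLa cells exposed 18 h to titrated compounds (up to 92 uM), then CCF4 ratio read after 2 h at RT; Hill-fitted EC50, efficacy relative to 0.1 uM dexamethasone.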

[3] = target: Vitamin D3 receptor (Homo sapiens) (UniProt P11473); assay: qHTS assay for small molecule agonists of vitamin D receptor signaling (AID 588543);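 further: 0% = DMSO basal and 100% = reference agonist control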
Sequence of Vitamin D3 receptor (Homo sapiens) (P11473 whole entry, looked up): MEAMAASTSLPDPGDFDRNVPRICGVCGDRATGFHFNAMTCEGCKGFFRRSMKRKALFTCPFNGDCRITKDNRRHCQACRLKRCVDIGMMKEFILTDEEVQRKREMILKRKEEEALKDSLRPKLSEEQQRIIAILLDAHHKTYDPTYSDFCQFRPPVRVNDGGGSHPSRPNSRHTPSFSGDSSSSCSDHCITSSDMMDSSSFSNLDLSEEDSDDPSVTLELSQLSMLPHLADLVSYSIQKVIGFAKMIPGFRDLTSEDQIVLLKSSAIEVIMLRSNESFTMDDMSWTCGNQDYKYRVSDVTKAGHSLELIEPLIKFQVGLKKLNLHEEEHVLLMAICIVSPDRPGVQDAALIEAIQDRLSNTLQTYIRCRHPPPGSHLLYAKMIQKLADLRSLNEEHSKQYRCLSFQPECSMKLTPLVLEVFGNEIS
Method in brief: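 Measured: β-lactamase reporter activity (CCF4, 405 nm excitation, 460/530 nm emission) in HEK293T VDR-UAS-bla cells after 16 h compound exposure at 37 °C. Normalization against 50 nM 1α,25-dihydroxyvitamin D3 and DMSO; Hill-fit EC50.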

[4] = qHTS assay for small molecule agonists of retinoid X receptor alpha signaling (AID 588544); conditions: HEK293T RXRa-UAS-bla, beta-lactamase reporter, 18 h; 530 nm emission; further: potency means the concentration at half of the fitted maximal effect;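 on activation: 0% = DMSO basal wells and 100% = reference agonist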
[5] = target: Retinoic acid receptor RXR-alpha (Homo sapiens) (UniProt P19793); assay: as above
Sequence of Retinoic acid receptor RXR-alpha (Homo sapiens) (P19793 whole entry, looked up): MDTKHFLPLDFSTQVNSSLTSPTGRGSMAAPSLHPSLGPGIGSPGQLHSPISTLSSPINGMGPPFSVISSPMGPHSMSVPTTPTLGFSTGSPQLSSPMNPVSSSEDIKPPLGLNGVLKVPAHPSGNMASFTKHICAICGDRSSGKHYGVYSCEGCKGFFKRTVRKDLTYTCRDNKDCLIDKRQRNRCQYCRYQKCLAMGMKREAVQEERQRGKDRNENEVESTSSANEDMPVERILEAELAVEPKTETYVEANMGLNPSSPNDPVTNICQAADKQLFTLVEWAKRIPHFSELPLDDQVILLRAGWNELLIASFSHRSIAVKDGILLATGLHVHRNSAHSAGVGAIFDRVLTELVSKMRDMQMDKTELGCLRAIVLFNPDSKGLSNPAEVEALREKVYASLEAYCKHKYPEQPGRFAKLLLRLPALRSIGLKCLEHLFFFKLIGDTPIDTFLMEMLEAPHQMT

[6] = target: Thyroid hormone receptor beta (Homo sapiens) (UniProt P10828); assay: qHTS assay for small molecule agonists of thyroid hormone receptor beta signaling (AID 588545);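 further: 0% = DMSO only and 100% = 10 nM T3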
Sequence of Thyroid hormone receptor beta (Homo sapiens) (P10828 whole entry, looked up): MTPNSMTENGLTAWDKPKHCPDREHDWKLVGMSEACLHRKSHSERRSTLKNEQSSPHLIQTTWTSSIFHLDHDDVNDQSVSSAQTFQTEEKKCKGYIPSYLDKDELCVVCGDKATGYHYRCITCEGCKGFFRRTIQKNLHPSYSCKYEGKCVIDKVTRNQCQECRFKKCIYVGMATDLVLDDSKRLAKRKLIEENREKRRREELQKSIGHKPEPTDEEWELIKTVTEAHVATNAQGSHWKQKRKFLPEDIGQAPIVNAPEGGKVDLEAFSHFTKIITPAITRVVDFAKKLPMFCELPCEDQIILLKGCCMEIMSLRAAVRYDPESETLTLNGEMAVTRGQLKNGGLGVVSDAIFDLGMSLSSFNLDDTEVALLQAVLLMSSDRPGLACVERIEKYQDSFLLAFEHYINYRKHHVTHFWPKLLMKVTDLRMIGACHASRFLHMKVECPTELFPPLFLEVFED
Method in brief: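 Efficacy and EC50 values derive from Hill fits of qHTS titration data, normalized to 10 nM T3 and DMSO-only wells. HEK 293 reporter cells were stimulated for 18 hrs at 37 C, with beta-lactamase activity measured by CCF4 fluorescence.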

[7] = qHTS assay for small molecule antagonists of retinoid X receptor alpha signaling (AID 588546; active means well fitted inhibition curve with a large enough effect in the signal ratio, with a control signal flat, not every such curve was filed as active; the % refers to the signal ratio;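 further: cells stimulated with 9-cis-retinoic acid as agonist; on the % scale 0 is the no-effect control and ±100 the full control effect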); conditions: HEK293T RXRa-UAS-bla, beta-lactamase ratio, antagonist mode; measured here: W530 green channel, cytotoxicity proxy
Method in brief: (§1)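 Beta-lactamase reporter inhibition, read as CCF4 fluorescence ratio (ex 405, em 460/530 nm) after 2 h at RT. HEK293T UAS-bla cells, 2500/well, were stimulated with 9-cis-RA at 500 or 100 nM final alongside test compound for 18 h at 37 C.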

[8] = target: Retinoic acid receptor RXR-alpha (Homo sapiens) (UniProt P19793); assay: as above; conditions: HEK293T RXRa-UAS-bla, beta-lactamase ratio, antagonist mode
Method in brief: as §1

[9] = qHTS assay for small molecule activators of the nuclear factor-kappa B (NF-kB) signaling pathway (AID 651749; active means well fitted activation curve with a large enough effect in the signal ratio; the % refers to the signal ratio; further: series mostly up to about 77 µM; % of control where 0% means no effect); conditions: NF-kB-bla ME-180 cells, beta-lactamase FRET ratio, 16 h; activation: stronger effect = higher value
Method in brief: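 FRET-based beta-lactamase detection in ME-180 cells reports NF-kB response-element-driven transcription following overnight (16 hr) compound treatment.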

[10] = qHTS assay for environmental chemicals that activate the Aryl hydrocarbon Receptor (AhR) signaling pathway (AID 651777; active means well fitted curve in the direction sought with a large enough effect; an effect the other way counts as inactive or inconclusive; further: nearly all actives have a fitted effect of over 15% in size; further: potency means the concentration at half of the fitted maximal effect; on activation: % of control where 0% means no effect); conditions: 1A2-DRE human hepatoma cells, luciferase, 24 h; activation: stronger effect = higher value
Method in brief: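 Luminescence read-out: One-Glo added for 30 min at RT after 24 hr compound treatment (37 C, 5% CO2) of human hepatoma cells expressing a DRE/CYP1A2 promoter–luciferase reporter; increased signal indicates AhR activation.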

[11] = target: Peroxisome proliferator-activated receptor alpha (Homo sapiens) (UniProt Q07869); assay: qHTS assay for small molecule agonists of the peroxisome proliferator-activated receptor alpha (PPARalpha) signaling pathway (AID 651778; active means well fitted curve in the direction sought with a large enough effect; an effect the other way counts as inactive or inconclusive; further: % of control where 0% means no effect); conditions: PathHunter PPARalpha complementation, chemiluminescence, 6 h; max response: stronger effect = higher value
Sequence of Peroxisome proliferator-activated receptor alpha (Homo sapiens) (Q07869 whole entry, looked up): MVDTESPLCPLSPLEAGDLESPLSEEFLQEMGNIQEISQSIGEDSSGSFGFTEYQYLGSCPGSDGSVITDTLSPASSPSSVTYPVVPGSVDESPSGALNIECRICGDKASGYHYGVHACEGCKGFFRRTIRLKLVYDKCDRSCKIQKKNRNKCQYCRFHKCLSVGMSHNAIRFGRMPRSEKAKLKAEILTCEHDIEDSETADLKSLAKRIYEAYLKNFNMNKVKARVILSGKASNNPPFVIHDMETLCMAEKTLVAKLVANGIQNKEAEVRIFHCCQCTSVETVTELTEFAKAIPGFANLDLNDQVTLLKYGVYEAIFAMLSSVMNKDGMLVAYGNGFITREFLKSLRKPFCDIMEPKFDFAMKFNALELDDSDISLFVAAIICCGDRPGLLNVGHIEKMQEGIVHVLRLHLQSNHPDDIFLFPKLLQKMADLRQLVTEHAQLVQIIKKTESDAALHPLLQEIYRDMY
Method in brief: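 Chemiluminescence from complemented enzyme reported PPARalpha activation in cells after 6 hr of compound treatment at 37 C. The detection reagent was incubated for 60 min at room temperature, and compounds were scored as agonists.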

[12] = qHTS assay for small molecule agonists of the antioxidant response element (ARE) signaling pathway measured by Nrf2-dependant transcriptional activity (AID 720636; active means well fitted curve in the direction sought with a large enough effect in the repeat runs; an effect the other way counts as inactive or inconclusive;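 further: HepG2 cells with an ARE-driven luciferase reporter; % of control where 0% means no effect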)
Method in brief: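 HepG2 ARE-luc reporter line, 1% dialyzed FBS; 6 hr attachment at 37 C, compound pinned in, 16 hr at 37 C/5% CO2; ONE-Glo, 30 min RT, luminescence read.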

[13] = qHTS assay for small molecule agonists of the antioxidant response element (ARE) signaling pathway measured by Nrf2-dependant transcriptional activity - cell viability counter screen (AID 720653; active means well fitted curve in the direction sought with a large enough effect in the repeat runs; an effect the other way counts as inactive or inconclusive; further: potency means the concentration at half of the fitted maximal effect; on max response: on the % scale 0 is the no-effect control and ±100 the full control effect); conditions: ARE-bla HepG2 viability, CellTiter-Glo ATP luminescence, 16 h; max response: stronger effect = lower value
Method in brief: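 Cytotoxicity counter screen: intracellular ATP quantified by CellTiter-Glo luminescence in the same ARE-bla HepG2 plates, after 16 h compound exposure and a 2 h beta-lactamase substrate step.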

[14] = qHTS assay for cell viability of HEK293 cells (AID 743288; active means well fitted curve in the direction sought with a large enough effect; an effect the other way counts as inactive or inconclusive; further: on the % scale 0 is the no-effect control and ±100 the full control effect; nearly all actives have a fitted effect of over 50% in size); conditions: ATP luminescence (CellTiter-Glo), 18 h; max response: stronger effect = lower value
Method in brief: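 HEK293, 18 h, 37 C, ATP luminescence. Cells at 2,000/well were allowed at least 5 h to settle before dosing; CellTiter-Glo developed 30 min at RT.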

[15] = qHTS assay for cell viability of the p53RE-bla HCT-116 cell line (AID 743292; active means well fitted curve in the direction sought with a large enough effect; an effect the other way counts as inactive or inconclusive; further: nearly all actives have a fitted effect of over 55% in size; further: potency means the concentration at half of the fitted maximal effect)
Method in brief: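 Luminescent ATP quantitation (CellTiter-Glo) served as the viability read-out; reagent was added after 16 h compound exposure at 37 C and read after 30 min at room temperature. Cells: p53RE-bla HCT-116, 4,000 per well.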

[16] = target: Peroxisome proliferator-activated receptor delta (Homo sapiens) (UniProt Q03181); assay: qHTS assay for small molecule agonists of peroxisome proliferator-activated receptor delta signaling (AID 588534);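 further: 0% = DMSO basal wells and 100% = positive control agonist at 10 µM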
Sequence of Peroxisome proliferator-activated receptor delta (Homo sapiens) (Q03181 whole entry, looked up): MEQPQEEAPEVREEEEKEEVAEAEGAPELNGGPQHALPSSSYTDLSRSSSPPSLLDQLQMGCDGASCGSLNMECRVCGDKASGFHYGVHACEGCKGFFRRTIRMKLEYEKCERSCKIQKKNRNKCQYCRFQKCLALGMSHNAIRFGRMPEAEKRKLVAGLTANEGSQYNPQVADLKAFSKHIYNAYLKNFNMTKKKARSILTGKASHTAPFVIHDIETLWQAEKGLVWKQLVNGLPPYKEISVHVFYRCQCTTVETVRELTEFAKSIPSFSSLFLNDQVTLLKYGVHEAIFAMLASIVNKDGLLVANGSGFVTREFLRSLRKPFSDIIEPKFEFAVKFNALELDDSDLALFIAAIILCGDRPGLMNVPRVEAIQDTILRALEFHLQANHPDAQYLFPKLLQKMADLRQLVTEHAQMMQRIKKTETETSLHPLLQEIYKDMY
Method in brief: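 Titration series tested in agonist mode on beta-lactamase reporter cells; 18 hrs at 37 C after a 5 hr pre-incubation. Readout: CCF4 fluorescence, 2 hrs RT. Hill equation gives EC50 and maximal response.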

[17] = target: Thyroid hormone receptor beta (Homo sapiens) (UniProt P10828); assay: qHTS assay for small molecule antagonists of thyroid hormone receptor beta signaling (AID 588547; active means well fitted inhibition curve with a large enough effect in the signal ratio, with a control signal flat, not every such curve was filed as active; the % refers to the signal ratio; further: potency means the concentration at half of the fitted maximal effect;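 on activity change % (negative = inhibition): cells stimulated with 0.4 nM T3 agonist during compound exposure; series mostly up to about 77 µM; on the % scale 0 is the no-effect control and ±100 the full control effect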); conditions: TR-UAS-bla HEK293, beta-lactamase ratio, antagonist mode, 18 h
Method in brief: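 Inhibition of T3-driven (0.4nM final) beta-lactamase reporter activity was measured over 0.59 nM to 92 uM compound after 18 h at 37 C. The cells were GripTite HEK293 TR-UAS-bla in charcoal/dextran-stripped serum, with CCF4 ratio read-out and IC50 from Hill fits.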

[18] = qHTS assay for small molecule antagonists of peroxisome proliferator-activated receptor delta signaling (AID 588535; active means well fitted inhibition curve with a large enough effect in the signal ratio, with a control signal flat, not every such curve was filed as active; the % refers to the signal ratio;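 on max response: cells co-treated with a PPAR-delta agonist as stimulator during compound exposure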); conditions: HEK293T PPARd-UAS-bla, beta-lactamase FRET ratio, 18 h; 460 nm channel
Method in brief: (§2)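 Antagonist-mode qHTS using GeneBLAzer PPAR-delta-UAS-bla HEK293T cells; compound exposure 18 hrs at 37 C over a titration. Ratiometric CCF4 fluorescence at 460/530 nm; concentration-response points fitted to the Hill equation.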

[19] = target: Peroxisome proliferator-activated receptor delta (Homo sapiens) (UniProt Q03181); assay: as above
Method in brief: as §2

CC(Oc1ccc(Cl)cc1Cl)C(=O)O (configuration not stated)
2.43%: max response [7]
inactive: activation [1] -0.107% | activation [2] 6.74% | outcome [3] | Potency [5] | Potency [6] | max response [8] 1.72% | activation [9] -1.28% | activation [10] -1.09% | max response [11] 0.174% | Potency [12] | max response [13] 8.84% | max response [14] -4.02% | Potency [15]
11.7%: max response [4]

C=CCC1=C(C)[C@@H](OC(=O)[C@@H]2[C@@H](C=C(C)C)C2(C)C)CC1=O
6.67%: max response [4]
-5.3%: max response [7]
inactive: activation [1] 1.33% | activation [2] 1.31% | outcome [3] | Potency [5] | Potency [6] | activation [9] -0.0415% | activation [10] 1.77% | max response [11] 2.33% | Potency [12] | max response [13] -11.6% | max response [14] -2.02%

CCC[CH2][Sn]([CH2]CCC)([CH2]CCC)[O][Sn]([CH2]CCC)([CH2]CCC)[CH2]CCC
active: Potency [5] 0.355 µM | Potency [13] 22.4 µM | Potency [15] 22.4 µM
inactive: activation [1] 0.0431% | activation [2] 3.22% | activation [10] 0.111% | max response [11] 5.55%
-23.3%: max response [4]

CC(C)N(C(=O)SCC(Cl)=C(Cl)Cl)C(C)C
9.5%: max response [7]
inactive: activation [1] 4.22% | activation [2] 18.5% | outcome [16] | outcome [3] | max response [8] 10.8% | activity change % (negative = inhibition) [17] -15.2% | max response [11] 22.8% | max response [13] 15.1% | max response [14] 2.96%

O=P(O)(OCc1ccccc1)OCc1ccccc1
inactive: activation [1] -0.26%

Nc1ccc(N)c(Cl)c1
inactive: activation [1] -0.837%

CCN(Cc1c(F)cccc1Cl)c1c([N+](=O)[O-])cc(C(F)(F)F)cc1[N+](=O)[O-]
inactive: activation [1] 8.75%

O=[N+]([O-])c1ccc(Nc2ccccc2)cc1
-4.45%: max response [7]
inactive: activation [1] 0.7% | activation [2] -0.43% | outcome [3] | Potency [6] | max response [8] -16.2% | activity change % (negative = inhibition) [17] -15.7% | activation [10] 5.27% | max response [11] -1.55% | max response [13] -13.2% | max response [14] 1.82% | Potency [15]

CCCCCCCCCCCCC1CO1 (configuration not stated)
inactive: activation [1] -2.55%

O=S(=O)(c1ccc(Cl)cc1)c1cc(Cl)c(Cl)cc1Cl
inactive: activation [1] 3.42% | activation [2] 0.889% | outcome [3] | Potency [6] | activity change % (negative = inhibition) [17] 6.33% | activation [9] 1.59% | activation [10] -2.98% | max response [11] -3.59% | Potency [12] | max response [13] -29.2% | max response [14] -31.9% | Potency [15]

O=P(Oc1ccccc1)(Oc1ccccc1)Oc1ccccc1
29%: max response [18]
inactive: activation [1] 1.95% | activation [2] 6.86% | outcome [16] | Potency [19] | outcome [3] | Potency [6] | max response [8] -15.3% | activity change % (negative = inhibition) [17] -5.53% | activation [9] -2% | activation [10] 2.98% | max response [11] -0.776% | Potency [12] | max response [13] -2.38% | max response [14] -15.7% | Potency [15]
0.157%: max response [7]

CN(C)c1ccc(C(=O)c2ccc(N(C)C)cc2)cc1
active: Potency [10] 5.01 µM
inactive: activation [1] -3.55% | activation [2] -2.75% | outcome [3] | Potency [6] | activation [9] 1.06% | max response [11] -1.25% | max response [13] -12.9% | max response [14] -23.3% | Potency [15]

COC(=O)C(C)Oc1ccc(Oc2ccc(Cl)cc2Cl)cc1 (configuration not stated)
inactive: activation [1] -6.35% | activation [2] -5.37% | outcome [16] | Potency [5] | Potency [6] | max response [8] -16.7% | activity change % (negative = inhibition) [17] 8.67% | activation [9] -0.397% | activation [10] -0.824% | Potency [12] | max response [13] -5.74% | max response [14] -4.71% | Potency [15]
20.2%: max response [4]
-8.87%: max response [7]

CC1(C)[C@H](C(=O)O[C@H](C#N)c2cccc(Oc3ccccc3)c2)[C@@H]1/C=C(\Cl)C(F)(F)F
9.43%: max response [4]
inactive: activation [1] -0.137% | activation [2] 16% | outcome [16] | Potency [19] | outcome [3] | Potency [5] | Potency [6] | max response [8] -28.2% | activity change % (negative = inhibition) [17] 3.81% | activation [9] -0.133% | activation [10] 0.227% | max response [11] -0.66% | Potency [12] | max response [13] -24% | max response [14] -15% | Potency [15]
-6.94%: max response [7]
-6.46%: max response [18]

O=[N+]([O-])c1ccc(O)cc1C(F)(F)F
inactive: activation [1] -0.0736%

CC(Oc1cccc(Cl)c1)C(=O)O (configuration not stated)
-3.83%: max response [4]
47.7%: max response [18]
-2.12%: max response [7]
inactive: activation [1] 0.618% | activation [2] -9.84% | outcome [16] | Potency [19] | outcome [3] | Potency [5] | Potency [6] | max response [8] -12.8% | activity change % (negative = inhibition) [17] 10.2% | activation [10] -0.19% | max response [11] -0.485% | Potency [12] | max response [13] -0.643% | max response [14] -4.52% | Potency [15]

CC(C)OC(=O)C(O)(c1ccc(Br)cc1)c1ccc(Br)cc1
inactive: activation [1] 5.65% | activation [2] -15% | outcome [3] | activation [10] 8.09% | Potency [12] | max response [13] -7.97% | max response [14] -24.4%
active: Potency [15] 70.8 µM

CC(C)C[C@H](NC(=O)OCC1c2ccccc2-c2ccccc21)C(=O)O
inactive: activation [1] -0.845%

CC1=C(C(=O)Nc2ccccc2)S(=O)(=O)CCO1
active: Potency [17] 39.8 µM
inactive: activation [1] -2.72% | activation [2] -17.4% | Potency [6] | activation [9] -0.594% | activation [10] -2.25% | max response [11] -2.04% | max response [13] -1.32% | max response [14] -49.4%
